Values joined by “and” are separate entries in the source; they are usually repeats but may differ in a detail not shown here. Equal entries are not always repeated. Compounds without any hit were thinned out: in the full panel of roughly 83,000, 20% have a hit.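 Method: cells in 96-well plates; compound added at one concentration; 48 h incubation; percent growth measured; values under 10 scored active.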 Active and inactive are the calls of the source.

The source of these data is PubChem BioAssay (NCI).

The subject of one experiment is HCC-2998 colon. As to the kind of experiment: NCI-60 one-dose screen, 48 h (100 = growth as untreated, 0 = no growth, -100 = all killed). Particulars: 1 µM. The method, then: Growth inhibition of the HCC-2998 human tumor cell line is measured as a screen for anti-cancer activity. Cells are grown in 96 well plates and exposed to the test compound for 48 hours. Compounds are tested at a single concentration, which is 10^-5 M for most compounds. The reported endpoint is percent growth (GI% or GIPRCNT), where numbers from 0 - 100% represent growth inhibition, and numbers from -100% - 0 represent cell death. For example, a value of 40 represents 60% growth inhibition. A value of 0 means no net growth occurred over the course of the experiment. A value of -40 indicates 40% of cells at the beginning of the experiment died by the end of the experiment. A value of -100 means all cells are dead at the end of the experiment.
NCI-60 Human Tumor Cell Lines Screen was performed using the standard one-dose NCI protocol, which is described in more detail at https://dtp.cancer.gov/discovery_development/nci-60/default.htm.
Compounds with GIPRCNT values below 10 were considered active. Activity score was based on GIPRCNT using the following formula: […]
Score is 0 for GIPRCNT values of 100 or above, 50 for GIPRCNT values of 0, and 100 for GIPRCNT values of -100.
`CC/C(=C(/c1ccc(O)cc1)c1ccc(OCCN(C)C(=O)CCOCCNC(=O)Cc2ccc3c(c2)CN([C@@H]2CCC(=O)NC2=O)C3=O)cc1)c1ccccc1`: the growth is 97.3% (inactive).

With `CC/C(=C(/c1ccc(O)cc1)c1ccc(OCCN(C)C(=O)COCCOCCNC(=O)c2ccc3c(c2)CN([C@@H]2CCC(=O)NC2=O)C3=O)cc1)c1ccccc1`, the growth is 97.6% (inactive).

The same experiment, now with this note: 10 µM.
On to `CC/C(=C(/c1ccc(O)cc1)c1ccc(OCCN(C)C(=O)CCOCCNC(=O)Cc2ccc3c(c2)CN([C@@H]2CCC(=O)NC2=O)C3=O)cc1)c1ccccc1`, for which the growth is 78.3% (inactive). Same read-out and setting: the same measure for `CC/C(=C(/c1ccc(O)cc1)c1ccc(OCCN(C)C(=O)COCCOCCNC(=O)c2ccc3c(c2)CN([C@@H]2CCC(=O)NC2=O)C3=O)cc1)c1ccccc1`: 82.8% (inactive).

The experiment is the same for the next values; noted with them: 10 µM unless noted.
`COc1cc(CNC(=O)C[C@H](C)CCC=C(C)C)ccc1OCc1cn(-c2ccccc2Cl)nn1`: the growth is 91.9% (inactive).

Turning to `Nc1nnc(-c2cncc(Br)c2)c(-c2c[nH]c3ccc(Br)cc23)n1`, the growth is 74.7% (inactive). Still for that read-out and setting: the same measure for `N/C(=N\c1nc2ccccc2s1)NC(=O)Nc1ccccc1[N+](=O)[O-]`: 8.25% (active). On the same count and under the same terms, the same measure for `O=C(Nc1ccc(Cl)c(C(F)(F)F)c1)N1CCN(c2cc(-c3cn(-c4ccccc4)nc3-c3cccc(O)c3)ccn2)CC1`: 6.31% (active). With `Cn1cc(Nc2ncnc(-c3ccc(N4CCCC4)c(C#N)c3)n2)cn1`, the growth is 68.6% (inactive).

In the case of `COc1ccc(N=Nc2c(N)nn3c(-c4ccc(F)cc4)ccnc23)cc1`, the growth was 108% (inactive). On the same count and under the same terms, the same measure for `CN(C)c1ccc(/C=C/c2n(Cc3ccc4ccccc4c3)c3ccccc3[n+]2Cc2ccc3ccccc3c2)cc1`: -89.1% (active); for `COc1ccc2[nH]c(=O)c(CSc3ccccc3Nc3nccc(-c4ccc5c(c4)OCO5)n3)cc2c1`: 110% (inactive).

As for `O=C(Nc1ccc(F)cc1)Nc1nc2ccc([N+](=O)[O-])cc2s1`, the growth was 11.8% (inactive). The same measure, in the same setting: the result for `CCOc1ccccc1[C@H]1C(C(=O)c2ccc(Cl)cc2)C2(N[C@@H]1c1ccccc1)C(=O)Nc1ccccc12` (stereo not given in full) reads 6.07% (active). The same measure, in the same setting: the same measure for `Nc1cc(-c2c[nH]c3ccc(Br)cc23)nc2cc(-c3c[nH]c4ccccc34)nn12`: -78.2% (active); for `O=C(N/N=C/c1ccoc1)c1[nH]c2ccc(Br)cc2c1-c1ccccc1`: -100% (active). `O=C(c1ccc(O)cc1)C1[C@H](c2ccc(Cl)cc2)[C@@H](c2ccccc2)NC12C(=O)Nc1ccccc12` (stereo not given in full): the growth is -61.1% (active).

`NNc1ncnc2sc3c(c12)CCN(Cc1ccccc1)C3`: the growth was 52.1% (inactive). Same read-out and setting: the same measure for `CCCn1c(NC(=O)c2cccc(C(N)=O)c2)nc2cc(CN3CCCCC3)ccc21`: 116% (inactive). In the case of `Cn1cc(-c2cc(N)n3nc(-c4c[nH]c5ccccc45)cc3n2)c2cc(Br)ccc21`, the growth is -77% (active). The same measure, in the same setting: the same measure for `O=C(CSc1nc2sc3c(c2c(=O)n1-c1ccc(Cl)cc1)CCCC3)NNC(=O)c1ccc(F)cc1`: 113% (inactive).

For the compound `FC(F)(F)CN1CCN(CCn2c(C(F)(F)F)cc3c(Cl)ncnc32)CC1`, the growth was -96.7% (active). Take `CC(=O)c1ccc2c(N)c(C(=O)Nc3ccc(C(F)(F)F)cc3)sc2n1`: the growth was 83.6% (inactive). Still for that read-out and setting: the result for `O=C(CCl)Nc1ccc(C(=O)/C=C/c2cc3ccccc3nc2Cl)cc1` reads -93.4% (active) and 51.1% (inactive); that for `Cc1nn(-c2ccccc2)c2nc(C)n(C(=O)N/N=C/c3ccccc3)c(=O)c12`, 100% (inactive); that for `Cn1cc(-c2cc(N)n3nc(-c4c[nH]c5ccc(F)cc45)cc3n2)c2cccnc21`, -100% (active). The same measure, in the same setting: the result for `Nc1cc(-c2c[nH]c3ccc(Cl)cc23)nc2cc(-c3c[nH]c4ccccc34)nn12` reads -81.2% (active); that for `CN1C(=O)C(O)(CC(=O)c2cc3ccccc3oc2=O)c2ccccc21` (stereo not given), 109% (inactive); that for `COc1ccc(-c2cc(-c3cc(C(C)C)c(O)cc3C)nn2-c2ccc(S(N)(=O)=O)cc2)cc1`, 45.9% (inactive). Take `Cc1cc(C(NC(=O)CCCCCNc2cccc3c2C(=O)N(C2CCC(=O)CC2=O)C3=O)c2cccc(N(C)C)c2)c(O)c2ncccc12` (stereo not given): the growth was 14.6% (inactive). Still for that read-out and setting: the same measure for `COc1ccc(-c2cc(C(=O)N=Nc3c(O)[nH]c4ccc(Cl)cc34)c3ccccc3n2)cc1`: 19.3% (inactive); for `Cc1ccc(NC(=O)N/N=C/c2c[nH]c3ccccc23)c(C)c1`: -11.2% (active). On to `COc1ccc2[nH]c(=O)c(CSc3ccccc3Nc3nccc(-c4ccc(C(F)(F)F)cc4)n3)cc2c1`, for which the growth was 18.8% (inactive). Consider `O=C(O)CC1S/C(=N/N=C/c2nc3ccccc3s2)NC1=O` (stereo not given), for which the growth was 106% (inactive). The same measure, in the same setting: the result for `COc1ccc(SC2c3cc(OC)ccc3Oc3nc(N)c(C#N)c(N)c32)cc1` (stereo not given) reads 117% (inactive); that for `O=C(NNC(=S)NC(=O)c1ccccc1)c1ccc(OCc2nc3ccc(Cl)cc3[nH]2)cc1`, -80.3% (active). Still for that read-out and setting: the same measure for `Cc1nc2sccn2c1-c1nnc(SCC(C)C)o1`: 113% (inactive). The same measure, in the same setting: the same measure for `CC1=C(C(=O)Nc2ccccc2)C(c2ccc3ccccc3c2)n2c(nc3ccccc32)N1` (stereo not given): 52.3% (inactive); for `O=C(N/N=C/c1c[nH]c2ccccc12)Nc1ccccc1Cl`: -22% (active). Regarding `CCOc1ccccc1[C@H]1C(C(=O)c2ccc(Cl)cc2)C2(N[C@@H]1c1ccccc1)C(=O)Nc1ccc(Cl)cc12` (stereo not given in full), the growth was 20.4% (inactive).
